Active and inactive are the calls of the source.
Key:
Albumin (Bos taurus) = Albumin (Bos taurus) (UniProt P02769); experiment: bovine serum albumin binders on microarray, profiling panel, artefact control for SMM control protein annotation, biochemical, small-molecule microarray, Alexa647 label, 635/667 nm fluorescence (AID 1118); conditions: BSA-A647 binding, fluorescence 635 nm, higher = more signal;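 further: score merges 667 nm emission intensity and signal-to-noise per printed compound spot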
Sequence of Albumin (Bos taurus) (P02769 whole entry, looked up): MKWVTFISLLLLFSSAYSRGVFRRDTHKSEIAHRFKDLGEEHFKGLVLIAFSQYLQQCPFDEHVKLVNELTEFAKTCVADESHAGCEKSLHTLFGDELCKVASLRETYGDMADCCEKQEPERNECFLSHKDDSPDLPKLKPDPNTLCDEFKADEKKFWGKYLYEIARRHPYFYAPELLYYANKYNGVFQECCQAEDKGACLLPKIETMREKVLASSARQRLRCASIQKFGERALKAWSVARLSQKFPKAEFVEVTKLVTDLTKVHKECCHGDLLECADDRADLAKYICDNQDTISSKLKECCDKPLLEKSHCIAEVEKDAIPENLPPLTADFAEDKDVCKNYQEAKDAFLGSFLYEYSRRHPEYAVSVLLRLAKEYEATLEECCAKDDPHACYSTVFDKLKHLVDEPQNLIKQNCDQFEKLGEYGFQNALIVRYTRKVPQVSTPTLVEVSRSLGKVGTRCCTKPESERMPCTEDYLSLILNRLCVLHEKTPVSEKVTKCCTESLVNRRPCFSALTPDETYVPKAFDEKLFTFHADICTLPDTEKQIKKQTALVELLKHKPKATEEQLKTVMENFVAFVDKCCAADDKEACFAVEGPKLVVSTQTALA

[1] = small-molecule microarray binders of probe aXIP, primary screen, biochemical, NeuroSMM set, 635/667 nm fluorescence (AID 1119); conditions: higher = more signal, called active from +8 up or from −8 down;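 further: probe is the protein aXip251-270 applied at 1 µg/mL to compound-printed slides; binding of probe to printed compounds measured as 667 nm fluorescence plus signal to noise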
[2] = small-molecule binders of probe aNOTCH3, primary screen, biochemical, small-molecule microarray, 635/667 nm fluorescence (AID 1120); conditions: higher = more signal;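 further: probe is a biotin-tagged antibody raised against NOTCH3 rather than NOTCH3 protein; score merges spot fluorescence near 667 nm with spot signal to noise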
[3] = small-molecule binders of probe aNOTCH2, primary screen, biochemical, small-molecule microarray, 635/667 nm fluorescence (AID 1121); conditions: higher = more signal;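 further: score merges feature fluorescence read at 667 nm with its signal to noise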
[4] = target: Carbonic anhydrase 2 (Homo sapiens) (UniProt P00918); experiment: CAII small-molecule binders, profiling panel, biochemical, small-molecule microarray, Alexa647-labelled CAII (AID 1122); conditions: CAII-A647 binding fluorescence, higher = more signal
[5] = COS7 lysate on small-molecule microarray, probe aHis, 635 nm (AID 1123); conditions: COS7 cell lysate, fluorescence, higher = more signal;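 further: z-score combines 667nm fluorescence intensity with signal-to-noise per printed compound spot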
[6] = compound binding in COS7 lysate, probe aLAP1, primary screen, cell lysate, small-molecule microarray (AID 1124); conditions: probe aLAP1, fluorescence, higher = more signal;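 further: lysate comes from COS7 cells expressing LAP1 and is applied at 0.3 µg/mL; score merges spot fluorescence near 667 nm with signal-to-noise over triplicate slides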
Sam68 (KHDRBS1) = experiment: Sam68 small-molecule binders, primary screen, biochemical, small-molecule microarray, 635 nm fluorescence (AID 1125); conditions: small-molecule microarray binding, higher = more signal;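 further: score merges 667 nm channel intensity with signal to noise over triplicate slides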
[7] = system: Chordin-like protein 2 (CHRDL2); experiment: CHRDL2 small-molecule binders, primary screen, biochemical, small-molecule microarray, 635 nm fluorescence (AID 1126); conditions: small-molecule microarray binding, fluorescence 635 nm; higher = more signal;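 further: printed compound slides probed with Chrdl2 protein at 4 µg/mL for 1 h at 4 C; score merges 667 nm emission intensity with signal to noise over three replicate slides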
[8] = target: Concanavalin-A (Canavalia ensiformis) (UniProt P02866); experiment: ConA small-molecule binders, primary screen, artefact control for SMM control protein annotation, biochemical, small-molecule microarray, Alexa647 label, 635 nm (AID 1127); conditions: ConA-A647 binding fluorescence, higher = more signal;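 further: z combines 667 nm emission intensity with signal-to-noise across three replicate slides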
Sequence of Concanavalin-A (Canavalia ensiformis) (P02866 whole entry, looked up): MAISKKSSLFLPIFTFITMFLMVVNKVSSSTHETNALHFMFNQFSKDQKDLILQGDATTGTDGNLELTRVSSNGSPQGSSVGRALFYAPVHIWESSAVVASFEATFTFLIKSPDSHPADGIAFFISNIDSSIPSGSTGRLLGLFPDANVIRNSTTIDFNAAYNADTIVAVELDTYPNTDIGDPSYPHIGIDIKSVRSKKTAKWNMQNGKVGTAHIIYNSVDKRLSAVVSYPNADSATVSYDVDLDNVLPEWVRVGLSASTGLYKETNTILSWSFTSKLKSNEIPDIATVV

[9] = anti-His antibody binders, primary screen, artefact control for SMM control protein annotation, biochemical, small-molecule microarray, 635 nm fluorescence (AID 1128); conditions: anti-His Alexa647 antibody binding, higher = more signal;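 further: score merges feature fluorescence with signal-to-noise for each printed compound spot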
[10] = system: Human papillomavirus type 1a E7 protein (residues 1-88); experiment: HPV1a E7 small-molecule binders, primary screen, biochemical, small-molecule microarray, residues 1-88, 635 nm (AID 1129); conditions: small-molecule microarray binding, fluorescence 635 nm; higher = more signal
[11] = target: Focal adhesion kinase 1 (Homo sapiens) (UniProt Q05397); experiment: small-molecule microarray binders of FAK, primary screen, biochemical, 635/667 nm fluorescence, BSA, DTT (AID 1130); conditions: PTK2 binding, 635 nm fluorescence, higher = more signal;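 further: composite of spot emission at 667 nm and signal to noise over triplicate slides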
Sequence of Focal adhesion kinase 1 (Homo sapiens) (Q05397 whole entry, looked up): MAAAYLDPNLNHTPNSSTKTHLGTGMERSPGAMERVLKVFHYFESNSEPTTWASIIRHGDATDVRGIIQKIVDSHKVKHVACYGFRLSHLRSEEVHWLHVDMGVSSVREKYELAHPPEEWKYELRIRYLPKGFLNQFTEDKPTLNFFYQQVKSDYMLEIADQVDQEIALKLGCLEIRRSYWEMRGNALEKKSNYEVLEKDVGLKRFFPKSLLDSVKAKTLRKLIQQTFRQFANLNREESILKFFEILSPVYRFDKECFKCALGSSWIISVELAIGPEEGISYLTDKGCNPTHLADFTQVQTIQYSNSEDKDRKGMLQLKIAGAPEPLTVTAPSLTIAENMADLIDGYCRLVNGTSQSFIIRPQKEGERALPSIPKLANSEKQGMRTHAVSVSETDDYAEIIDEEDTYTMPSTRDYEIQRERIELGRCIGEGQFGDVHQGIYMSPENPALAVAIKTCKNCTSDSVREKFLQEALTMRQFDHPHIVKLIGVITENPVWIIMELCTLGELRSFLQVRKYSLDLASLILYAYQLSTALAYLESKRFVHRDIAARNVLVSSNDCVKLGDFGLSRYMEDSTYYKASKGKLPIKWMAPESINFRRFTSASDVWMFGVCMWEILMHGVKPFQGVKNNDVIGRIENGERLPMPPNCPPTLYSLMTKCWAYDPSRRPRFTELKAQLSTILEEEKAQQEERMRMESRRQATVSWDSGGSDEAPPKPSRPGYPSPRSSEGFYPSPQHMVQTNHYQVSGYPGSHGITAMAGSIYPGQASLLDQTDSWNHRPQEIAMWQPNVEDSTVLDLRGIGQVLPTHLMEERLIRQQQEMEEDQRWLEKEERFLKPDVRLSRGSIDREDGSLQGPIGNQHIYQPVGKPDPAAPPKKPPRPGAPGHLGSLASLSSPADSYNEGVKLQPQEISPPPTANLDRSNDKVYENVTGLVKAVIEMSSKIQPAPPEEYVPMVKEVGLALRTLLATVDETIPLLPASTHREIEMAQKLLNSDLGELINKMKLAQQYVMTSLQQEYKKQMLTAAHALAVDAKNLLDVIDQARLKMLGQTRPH

[12] = system: Fibrinogen (Alexa647-labelled); experiment: fibrinogen binders on compound microarrays, profiling panel, artefact control for SMM control-protein annotation, biochemical, small-molecule microarray, 635/667 nm fluorescence (AID 1131); conditions: fibrinogen-A647 binding fluorescence, higher = more signal;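 further: z-score merges 667 nm fluorescence with per-spot signal-to-noise over triplicate slides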
[13] = target: Follistatin (Homo sapiens) (UniProt P19883); experiment: follistatin binders on small-molecule microarrays, primary screen, biochemical, small-molecule microarray, 635/667 nm fluorescence (AID 1132); conditions: FST binding, 635 nm fluorescence, higher = more signal
Sequence of Follistatin (Homo sapiens) (P19883 whole entry, looked up): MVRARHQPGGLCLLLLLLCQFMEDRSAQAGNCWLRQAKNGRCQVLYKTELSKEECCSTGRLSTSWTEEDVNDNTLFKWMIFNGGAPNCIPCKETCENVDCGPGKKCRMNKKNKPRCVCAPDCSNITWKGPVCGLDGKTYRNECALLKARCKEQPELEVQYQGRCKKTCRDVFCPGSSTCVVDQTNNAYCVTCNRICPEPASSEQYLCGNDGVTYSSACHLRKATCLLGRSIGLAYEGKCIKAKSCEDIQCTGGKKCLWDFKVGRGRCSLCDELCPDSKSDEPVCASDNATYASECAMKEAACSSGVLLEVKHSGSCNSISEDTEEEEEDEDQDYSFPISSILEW

[14] = target: Fibroblast growth factor 2 (Homo sapiens) (UniProt P09038); experiment: FGF2 binders on small-molecule microarrays, primary screen, biochemical, small-molecule microarray, 635/667 nm fluorescence (AID 1133); conditions: small-molecule microarray binding, FGF2, fluorescence 635/667; higher = more signal
Sequence of Fibroblast growth factor 2 (Homo sapiens) (P09038 whole entry, looked up): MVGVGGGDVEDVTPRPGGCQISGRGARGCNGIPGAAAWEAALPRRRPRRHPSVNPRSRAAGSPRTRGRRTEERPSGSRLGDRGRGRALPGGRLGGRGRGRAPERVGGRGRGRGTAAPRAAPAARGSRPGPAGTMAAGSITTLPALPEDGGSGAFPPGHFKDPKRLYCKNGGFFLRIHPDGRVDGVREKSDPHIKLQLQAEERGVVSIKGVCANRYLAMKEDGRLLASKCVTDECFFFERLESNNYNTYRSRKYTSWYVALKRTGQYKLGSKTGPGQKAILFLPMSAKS

[15] = mitochondrial membrane potential change in A549 cells, profiling panel, cell-based, JC-1 fluorescence, basal, 24 h, 100 nL (AID 1138); conditions: higher = more signal;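 further: A549 lung adenocarcinoma cells under basal conditions with no added stimulus; test concentration not given here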
Lefty1 = Lefty1 binders on small-molecule microarrays, primary screen, biochemical, small-molecule microarray, 635/667 nm fluorescence (AID 1139); conditions: small-molecule microarray binding, fluorescence 635/667; higher = more signal
[16] = system: wheat germ agglutinin (Triticum aestivum), Alexa647-labelled; experiment: wheat germ agglutinin binders on compound microarrays, profiling panel, artefact control for SMM control-protein annotation, biochemical, small-molecule microarray, 635/667 nm fluorescence (AID 1140); conditions: WGA-A647 binding, 635 nm fluorescence, higher = more signal;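 further: score merges 667 nm feature emission with signal to noise over triplicate slides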
[17] = target: Luciferin 4-monooxygenase (Photinus pyralis) (UniProt P08659); experiment: firefly luciferase enzyme inhibitors, primary screen, biochemical, luminescence, purified enzyme, 2006 set (AID 1141); conditions: SteadyGlo luminescence, 30 min, higher = more signal, called active from +8 up or from −8 down;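 further: cell-free assay with purified firefly luciferase at 100 ng per well in PBS; test concentration not given here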
Sequence of Luciferin 4-monooxygenase (Photinus pyralis) (P08659 whole entry, looked up): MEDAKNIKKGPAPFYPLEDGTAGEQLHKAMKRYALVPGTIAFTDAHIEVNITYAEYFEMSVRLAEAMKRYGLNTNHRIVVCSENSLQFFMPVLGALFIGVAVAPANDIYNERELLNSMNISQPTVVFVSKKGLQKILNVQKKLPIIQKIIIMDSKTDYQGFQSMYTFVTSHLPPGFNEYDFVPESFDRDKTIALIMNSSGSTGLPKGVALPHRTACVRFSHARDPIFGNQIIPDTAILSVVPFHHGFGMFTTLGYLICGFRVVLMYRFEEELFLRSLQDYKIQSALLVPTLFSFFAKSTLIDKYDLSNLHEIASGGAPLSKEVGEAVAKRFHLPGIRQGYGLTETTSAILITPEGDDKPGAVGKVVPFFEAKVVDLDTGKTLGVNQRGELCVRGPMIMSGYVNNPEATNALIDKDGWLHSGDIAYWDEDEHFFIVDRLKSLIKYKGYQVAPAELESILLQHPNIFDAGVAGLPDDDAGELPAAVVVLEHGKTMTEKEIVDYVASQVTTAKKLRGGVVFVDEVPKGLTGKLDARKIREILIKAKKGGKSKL

SMILES | composite z-score (Albumin (Bos taurus)) | composite Z-score [1] | composite z-score [2] | composite z-score [3] | composite z-score [4] | composite z-score [5] | composite z-score [6] | composite z-score (Sam68 (KHDRBS1)) | composite z-score [7] | composite z-score [8] | composite z-score [9] | composite z-score [10] | composite z-score [11] | composite z-score [12] | composite z-score [13] | composite z-score [14] | z-score [15] | composite z-score (Lefty1) | composite z-score [16] | z-score [17]
O=C1c2ccccc2C(=O)C2CC([C@H]3Oc4ccccc4S(=O)(=O)N4CCC[C@@H]34)=CCC12 (stereo not given in full) | 0.793 | 0.251 (inactive) | -0.122 | -0.117 | -0.241 | -0.296 | -0.363 | -0.557 | 0.139 | -1 | -0.0332 | 0.101 | 0.867 | 0.788 | -0.0849 | 0.189 | -0.309 | -0.02 | 0.47 | -0.759 (inactive)
CN1C(=O)C2C=CC(C(O)c3ccc(F)cc3)N(N3CCCCC3)C2C1=O (stereo not given) | 0.853 | -0.908 (inactive) | 0.29 | 0.155 | 0.714 | 1.5 | 0.804 | 1.32 | -1.42 | 1.08 | 2.59 | 0.978 | 1.34 | 0.167 | 0.0756 | -0.627 | -0.0964 | -1.21 | 1.38 | 0.0216 (inactive)
O=C1NC(=O)C2C1C=CC(C(O)c1ccc3c(c1)OCO3)N2Nc1ccc(Cl)cc1Cl (stereo not given) | 0.817 | 0.549 (inactive) | 0.144 | -0.063 | 0.566 | 3.03 | 1.19 | 0.355 | 0.26 | 0.148 | 1.24 | 0.453 | 0.822 | 0.0542 | 0.579 | -0.0317 | 0.512 | 0.194 | 0.698 | -0.109 (inactive)
COC(=O)C(CC#Cc1ccc2c(c1)[C@]1(C(=O)N2)[C@H](C(=O)N2CCc3cc(OC)c(OC)cc3C2)[C@H]2C(=O)O[C@H](c3ccccc3)[C@H](c3ccccc3)N2[C@@H]1c1ccc(O)cc1)C(=O)OC | -1.1 | -0.0536 (inactive) | 0.233 | 0.0273 | 0.326 | 1.64 | -0.137 | 1.29 | 1.25 | 1.16 | 2.77 | 1.22 | 0.695 | 0.867 | 1.49 | 1.84 | -1.48 | 1.14 | 0.664 | 8.96 (active)
COc1ccc([Si](C)(C)[C@@H]2[C@@H](CC(=O)N(CCO)Cc3ccccc3)O[C@]3(C(=O)N(Cc4ccc(N5CCOC5=O)cc4)c4ccccc43)[C@H]2C)cc1 | -0.697 | 0.516 (inactive) | -0.063 | -0.175 | 0.469 | 1.35 | -0.211 | 0.951 | 0.697 | 1.08 | 1.56 | 0.595 | 0.294 | 0.631 | 1.17 | 1.05 | -0.147 | 1.48 | 0.415 | -0.356 (inactive)
CCCCC(=C=CC[C@H](O)c1cccc(OCCO)c1)C[C@H](O)COCc1ccccc1 | 0.92 | 0.11 (inactive) | -0.179 | -0.107 | 0.697 | 0.972 | -0.501 | 0.435 | -0.592 | 0.0194 | -0.178 | 0.101 | 0.105 | -0.606 | 0.0306 | -0.473 | 0.396 | 0.743 | 0.435 | -0.352 (inactive)
C=CC[C@@]1(C(=O)NCC(O)CO)N=C(c2ccc(OCCCO)cc2)O[C@@H]1c1ccccc1 (stereo not given in full) | 0.814 | 1.81 (inactive) | 0.13 | -0.0028 | 0.797 | 3.84 | 0.595 | 1.22 | -0.381 | -0.237 | 1.98 | 0.932 | 0.307 | 0.543 | 1.44 | 1.02 | 1.01 | 0.0457 | 1.27 | -1.31 (inactive)
CCCCC=C[C@@H](NC(=O)CCc1ccccc1)c1ccccc1 | 0.585 | 1.46 (inactive) | 0.23 | 0.0409 | 0.689 | 2.37 | 0.785 | 1.2 | 0.0782 | 1.12 | 0.838 | 1.2 | 0.507 | 0.939 | 0.361 | 0.362 | -2.3 | -0.0782 | 1.07 | 1.08 (inactive)
CC(C)CCC[C@@H](C)[C@H]1CC[C@@]2(C)C3=C(CC[C@]12C)[C@@]1(C)CC[C@H](OC(=O)c2ccc(N)cc2)C(C)(C)C1CC3 (stereo not given in full) | 0.0881 | -0.196 (inactive) | 0.0406 | -0.207 | 0.0778 | -0.221 | -0.252 | 0.401 | 0.456 | 0.462 | 0.467 | 0.398 | 0.108 | 0.483 | 0.552 | 0.612 | 1.32 | 0.552 | 0.0599 | -1.43 (inactive)
O=C(O)[C@@]1(Cc2ccccc2)COC(c2ccc(OCCCO)cc2)=N1 | -0.584 | 0.133 (inactive) | -0.197 | -0.135 | 0.844 | 0.502 | -0.131 | -0.21 | -0.675 | -0.115 | -0.951 | -0.915 | -0.375 | -2.33 | 0.24 | -0.33 | 0.315 | -1.18 | -0.723 | -3.65 (inactive)
CN(C)CCCCCCNC(=O)[C@@H]1C[C@@H]2C(=O)NCC(=O)N2[C@@H]1c1ccc(O)cc1 | -0.671 | 2.25 (inactive) | 0.173 | -0.126 | 0.683 | 2.86 | 0.328 | 1.33 | 1.4 | 1.21 | 2.07 | 1.18 | 1.28 | 0.842 | 1.42 | 1.65 | -0.736 | 1.68 | 0.974 | 0.335 (inactive)

Source: PubChem BioAssay
